# SARS PLpro yeast = qHTS of Yeast-based Assay for SARS-CoV PLP; Potency, µM (series often up to 32.9 µM), inactives show top-dose activity, positive = growth rescue, most hits filed as activators; AID 485353, 2010; S. cerevisiae expressing SARS-CoV PLpro, growth rescue; actives 0.19% (n = 330,000); calls by dose curve; further: 0% is about no effect; nearly all actives have a fitted effect of over 55% in size
# Tb PYK inh = qHTS of Trypanosoma Brucei Inhibitors; pyruvate kinase (Trypanosoma brucei), Q57TT1; TbPYK enzyme, Kinase-Glo Plus ATP luminescence, 45 min; Potency, µM (top dose mostly 76.8 µM), for inactives: top-dose activity, negative = inhibition, actives largely listed as inhibitors; actives 0.12% (n = 410,000); AID 624173, 2012; further: on the % scale 0 is the no-effect control and ±100 the full control effect; nearly all actives have a fitted effect of over 50% in size
#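 Glycolytic pyruvate kinase of T. brucei was incubated with substrate, test compound and 130 uM ADP for 45 minutes at room temperature. Luminescent Kinase-Glo Plus signal was measured after 10 minutes.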
# LmPK inh = qHTS Assay for Inhibitors of Leishmania Mexicana Pyruvate Kinase (LmPK); actives 0.37% (n = 290,000); AID 1721, 2009; Potency, µM (series often up to 57.5 µM), for the others: at the top dose activity change, negative = inhibition, usual class: inhibitors; purified LmPK, Kinase-Glo ATP luminescence, 1 h; Q27686; further: on the % scale 0 is the no-effect control and ±100 the full control effect
# Target sequence (Q27686 whole entry, looked up): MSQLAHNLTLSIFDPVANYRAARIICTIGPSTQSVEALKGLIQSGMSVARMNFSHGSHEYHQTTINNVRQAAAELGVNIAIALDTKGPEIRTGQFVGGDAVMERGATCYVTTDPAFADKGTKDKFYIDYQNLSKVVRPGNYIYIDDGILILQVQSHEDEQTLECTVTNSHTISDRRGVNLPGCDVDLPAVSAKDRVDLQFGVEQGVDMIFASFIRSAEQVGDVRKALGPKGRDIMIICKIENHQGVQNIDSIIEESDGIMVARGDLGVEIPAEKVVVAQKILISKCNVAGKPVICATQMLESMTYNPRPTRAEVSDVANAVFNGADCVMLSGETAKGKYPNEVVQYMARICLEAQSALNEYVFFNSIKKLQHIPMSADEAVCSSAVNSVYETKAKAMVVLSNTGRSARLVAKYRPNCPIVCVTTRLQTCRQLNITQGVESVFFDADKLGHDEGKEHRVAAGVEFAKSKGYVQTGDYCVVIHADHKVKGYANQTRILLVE
#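 Purified LmPK (0.1 nM) with 0.5 mM PEP and 0.1 mM ADP in imidazole buffer pH 7.2 with MgCl2/KCl, 1 h at room temperature. ATP formed was read by luciferase luminescence and normalized to no-enzyme and uninhibited controls.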
# RE007 growth inh = qHTS Assay for Inhibitors of the HIV-1 protein Vpr. S. pombe RE007 Vpr strain, BacTiter-Glo ATP luminescence, 24 h. Potency, µM (doses to about 92.2 µM), inactives show top-dose activity change, negative = less growth, most hits filed as inhibitors. actives 0.21% (n = 360,000). AID 651644, 2012; active means well fitted falling curve with a large enough effect; inconclusive means small, poorly fitted or top-dose-only effect; inactive means no such curve, though single readings can be large or run the other way; further: on the % scale 0 is the no-effect control and ±100 the full control effect; nearly all actives have a fitted effect of over 50% in size
#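 Fission yeast strain RE007, carrying one chromosomally integrated HIV-1 vpr copy, was seeded at OD 0.01 in PMG+AL medium with 23 nL pinned compound. After 24 h at 30 °C and 99% humidity, viability was read by BacTiter-Glo luminescence.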
# NS1 function inh = qHTS Assay for Inhibitors of Influenza NS1 Protein Function | Potency, µM (series often up to 46.1 µM), for the others: at the highest dose activity, positive = more growth | actives 0.4% (n = 270,000) | AID 2326, 2010; calls by dose curve; further: actives are rising curves; nearly all actives have a fitted effect of over 50% in size
#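 Growth recovery, yeast-based: influenza A NS1 expressed in S. cerevisiae causes slow growth, and suppressors are detected by OD600. The parent strain without NS1 is used as positive control.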
# Sm TGR inh = qHTS Assay for the Inhibitors of Schistosoma Mansoni Peroxiredoxins | Schistosoma mansoni thioredoxin glutathione reductase (TGR), Q962Y6 | purified TGR, DTNB reduction, TNB absorbance 405 nm | Potency, µM (series often up to 114 µM), for the others: at the top dose activity change, negative = inhibition, hits mostly inhibitors | actives 3% (n = 360,000) | AID 485364, 2010; further: on the % scale 0 is the no-effect control and ±100 the full control effect; nearly all actives have a fitted effect of over 60% in size
#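 Kinetic colorimetric format: TGR-catalysed, NADPH-driven DTNB reduction monitored via TNB absorbance. Enzyme dispensed at 20 nM; compound exposure 15 min at room temperature before reaction start.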
# * = called active by the depositor; ? = inconclusive; / = no result shown; [ ] = dose if it differs, or a comment. A selection: hits, their analogues and other compounds. The true share with any hit is near 3.3%. Unless noted, the call rests on the fitted dose curve; in most records, active means well fitted curve in the direction sought with a large enough effect; inconclusive means small, poorly fitted or top-dose-only effect, or another doubt; inactive means no such curve, though single readings can be large; an effect the other way counts as inactive or inconclusive. Potency means the concentration at half of the fitted maximal effect.
SMILES,SARS PLpro yeast,Tb PYK inh,LmPK inh,RE007 growth inh,NS1 function inh,Sm TGR inh
O=C(NCc1ccc(F)cc1)c1ccc(CS(=O)(=O)Cc2ccccc2F)o1,4.1%,1.6%,2.1%,-8.7%,-3.9%,39.8µM*
CC1(C)Cc2c(c(-c3ccco3)nc3sc4c(NCCO)ncnc4c23)CO1,-1.1%,-0.4%,9.8%[11.5 µM],11.6%,/,14.1µM*
Cc1oc(-c2cccs2)nc1CS(=O)CC(=O)NCc1ccc2c(c1)OCO2 (stereo unspecified),1.1%,0.8%,1.4%,-17.1%,6.9%,39.8µM*
COc1ccccc1CNC(=O)CCCn1c(=O)c2cccn2c2ccccc21,/,1.2%,/,/,/,8.3%
O=C(CNc1ccc2c(c1)OCO2)N/N=C\c1cn(Cc2ccc(F)cc2)c2ccccc12,-6.5%,/,-2.4%,/,12.6µM*,?
Cc1[nH]n(-c2ccccc2)c(=S)c1C=Nc1cccc([N+](=O)[O-])c1,5.5%,3.16µM*,-26.8%,12.7%,4.7%,79.4µM*
CCN(CC)S(=O)(=O)c1cc(NC(=O)Cn2ncc(Cl)c(Cl)c2=O)ccc1C,0.7%,0.1%,-0.1%,8.7%,2.8%,0.562µM*
O=C(c1ccncc1)N1CCC2(CCCN(c3ccncc3)C2)CC1,/,-4.5%,/,/,/,/
Cc1nc(/C(N)=N/OC(=O)c2cccc(Cl)c2)c(C(F)(F)F)o1,-2.1%,1.0%,-7.2%,8.6%,-3.8%,-1.2%
CS(=O)(=O)c1ccc(N)c(SSc2cc(S(C)(=O)=O)ccc2N)c1,2.0%,3.55µM*,/,6.7%,/,-4.3%
O=C(CCl)N1c2ccccc2OCC1c1ccccc1 (stereo unspecified),-85.1%,0.8%,10.3%,-25.6%,?,3.16µM*
COC(=O)CCCC1=CC2=C(c3ccccc3)C(=O)C(C)(OC(=O)C3CCCC3)C(=O)C2=CN1Cc1ccccc1 (stereo unspecified),/,/,-5.2%[11.5 µM],/,/,/
c1ccc(Nc2c(-c3ccco3)nc3ccccn23)cc1,-13.6%,-0.4%,1.1%,-18.5%,-12.6%,-32.8%
CCC(Nc1ccc(-c2nc(-c3ccco3)no2)cc1[N+](=O)[O-])c1ccccc1 (stereo unspecified),/,-4.1%,/,/,/,-15.1%
Cc1cccc(O)c1C,0.4%,-1.6%,/,-2.8%,/,/
COC(=O)c1ccc(C(=O)OC)c(NC(=O)N2CC3CCCN3c3ccccc32)c1 (stereo unspecified),/,-3.5%,/,/,/,-6.8%
O=C1CC(N2CCN(Cc3ccc4c(c3)OCO4)CC2)C(=O)N1c1cccc(Cl)c1 (stereo unspecified),-10.0%,4.1%,2.2%,-24.9%,-3.0%,50.1µM*
COc1ccc(NS(=O)(=O)c2ccc(NC(=S)NC(=O)c3ccc(Br)cc3)cc2)nn1,-13.4%,-1.9%,2.9%,2.5%,?,39.8µM*
COc1ccccc1NC(=O)c1ccc(NC(=O)COC(=O)C(C)C)cc1,-13.0%,-1.0%,-2.5%,-9.9%,-13.1%,31.6µM*
Clc1ccc(CSC2=NCCN2)cc1Cl,/,/,/,/,0.0%,/
Cc1ccc(N2C(=O)NC(=O)/C(=C\C=C\c3ccco3)C2=O)cc1,-4.3%,-28.4%,10.1%,14.7%,9.8%,11.2µM*
CC(C)CC(=O)/C(=C\c1ccc(Cl)cc1Cl)n1cncn1,-90.9%,-5.6%,-5.8%,?,-45.2%,22.4µM*
CC(C)CCNC(=O)CN1C(=O)CN=C(c2ccccc2)c2ccccc21,1.3%,-2.9%,0.4%,-19.5%,-1.0%,7.0%
CC(N=Cc1cccc(O)c1O)c1ccccc1 (stereo unspecified),-9.8%,?,-6.3%,-29.8%,-106.9%,5.62µM*
CCN(Cc1ccccc1)C(=O)C1CCC(CNS(=O)(=O)c2ccc3c(c2)CCCC(=O)N3)CC1 (stereo unspecified),/,-3.0%,/,/,/,-4.6%
SMILES,SARS PLpro yeast,Tb PYK inh,LmPK inh,RE007 growth inh,NS1 function inh,Sm TGR inh
CC(=O)Nc1ccc(S(=O)(=O)c2cc(O)ccc2O)cc1,-6.9%,-14.8%,-4.6%,9.5%,0.9%,6.31µM*
CCc1ccc(NC(=O)CC2C(=O)OCCN2CC)cc1 (stereo unspecified),/,-7.2%,/,/,/,14.1µM*
Cn1cc(O)nc1NC(=O)Nc1cccc(Cl)c1,/,-7.7%,/,/,/,/
Cc1ccc(/C=N/NC(=O)c2ccoc2C)s1,-13.9%,-13.0%,14.1µM*,-17.5%,-13.5%,-8.7%
COc1cccc(/C=C/C(=O)Nc2ccc3nc(N4CCN(C)CC4)cc(C)c3c2)c1OC,/,-2.8%,/,/,/,-10.8%
COc1ccc(/C=C2\CCC(C3CCCC3)C2=O)cc1 (stereo unspecified),-0.3%,-3.1%,-2.8%,0.4%,0.4%,-0.2%
CCOc1ccc(N2C(=O)CC(SCc3nc4ccccc4[nH]3)C2=O)cc1 (stereo unspecified),-7.4%,5.5%,1.9%,10µM*,3.1%,44.7µM*
Cc1ccccc1N1C(=O)CC(Nc2ccc3c(c2)OCO3)C1=O (stereo unspecified),13.8%,-30.8%,0.5%,-10.0%,8.1%,?
[NH-]CCC([O-])=NC(Cc1cnc[nH]1)C(=O)[O-].[Zn+2] (stereo unspecified),/,2.2%,/,/,/,/
CC(=O)C1=C(c2ccccc2)N(C(C)=O)n2c(nnc2C2CCCCC2)S1,/,2.6%,/,/,/,5.4%
COc1cc(/C=N/n2c(-c3ccccc3)n[nH]c2=S)ccc1O,0.8%,6.31µM*,?,-6.6%,20.8%,4.3%
CC[n+]1c(C=C2C=C(C)OC(C)=C2)sc2ccccc21,-1.8%,1.4%,4.1%,?,/,1.9%
c1ccc(COCC2CCNCC2)cc1,3.0%,0.8%,-1.7%,-7.3%,15.3%,0.7%
COC(=O)c1ccc(NC(=S)NC(=O)c2c(Cl)cnn2C)cc1,17.8%,-16.9%,0.0%,-13.3%,-2.9%,-3.1%
O=C(O)CC12CC3CC(C1)CC(n1ncc(NCc4ccco4)c(Cl)c1=O)(C3)C2,0.1%,-20.5%,2.0%,9.3%,5.4%,11.2µM*
O=C(CCNc1ccc(Cc2ccncc2)cc1)c1cccc([N+](=O)[O-])c1,-3.2%,-1.6%,3.3%,35.5µM*,3.0%,-2.5%
O=C(C1=NNC2C(=O)N(c3ccccc3)C(=O)C12)c1nc(Cl)ccc1Cl (stereo unspecified),5.7%,-0.8%,-3.3%,25.1%,10.7%,10.0%
O=C(CCC(=O)c1cccs1)NNC(=O)c1ccccc1O,9.8%,-10.2%,/,8.1%,/,11.2µM*
